Data taken from PubChem BioAssay AID652195 (Johns Hopkins Ion Channel Center, 2013).
Active and inactive are the calls of the source.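 The calls were made as follows: active = peak TRPC6 channel inhibition above 30% at some tested dose, with a fitted dose response curve; inactive = no inhibition at any dose or no curve fitted.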

target: Short transient receptor potential channel 6 (Mus musculus) (UniProt Q61143); assay: mouse TRPC6 channel blockers, concentration series – HEK293 cells, membrane potential dye, quadruplicate, selectivity assay for selective TRPC4 inhibitor project, dose response (AID 652195); details: FDSS; series mostly up to 20 µM; membrane potential ratio (lower = inhibition): at the top concentration
Sequence (Q61143 whole entry, looked up): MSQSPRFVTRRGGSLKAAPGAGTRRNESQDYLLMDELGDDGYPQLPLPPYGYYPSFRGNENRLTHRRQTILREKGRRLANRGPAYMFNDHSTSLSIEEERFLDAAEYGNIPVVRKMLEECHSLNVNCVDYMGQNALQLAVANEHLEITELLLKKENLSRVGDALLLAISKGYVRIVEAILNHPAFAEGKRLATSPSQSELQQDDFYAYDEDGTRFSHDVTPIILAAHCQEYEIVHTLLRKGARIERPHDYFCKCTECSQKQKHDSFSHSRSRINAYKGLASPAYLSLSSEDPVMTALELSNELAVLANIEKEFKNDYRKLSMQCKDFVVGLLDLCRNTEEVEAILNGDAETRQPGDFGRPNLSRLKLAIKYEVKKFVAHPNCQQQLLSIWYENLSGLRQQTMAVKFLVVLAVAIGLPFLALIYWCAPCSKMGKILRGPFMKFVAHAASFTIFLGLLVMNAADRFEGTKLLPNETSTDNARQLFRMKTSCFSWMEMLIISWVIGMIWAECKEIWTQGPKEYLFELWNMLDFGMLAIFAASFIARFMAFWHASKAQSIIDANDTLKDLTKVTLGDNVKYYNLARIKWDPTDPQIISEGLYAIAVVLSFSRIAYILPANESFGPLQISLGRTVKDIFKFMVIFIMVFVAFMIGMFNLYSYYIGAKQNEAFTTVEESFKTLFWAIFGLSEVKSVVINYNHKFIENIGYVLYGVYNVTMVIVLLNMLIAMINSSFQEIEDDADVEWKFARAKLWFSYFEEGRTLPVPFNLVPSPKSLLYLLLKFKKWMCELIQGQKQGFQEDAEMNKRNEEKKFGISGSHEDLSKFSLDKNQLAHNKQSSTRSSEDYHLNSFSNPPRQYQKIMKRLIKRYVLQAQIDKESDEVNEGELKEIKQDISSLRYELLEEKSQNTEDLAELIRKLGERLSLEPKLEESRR

Membrane potential ratio (lower = inhibition), inactive:
FC1(F)CCN(c2ccc3ccccc3n2)CC1 39.6
Cc1cc(N2CCC(O)C2)nc2ccccc12 (centres undefined) 33.5
FC1CCCN(c2ccc3ccccc3n2)C1 (centres undefined) 43.5
Cc1cc(N(C)C)nc2ccccc12 37.2
C[C@H]1CCCN1c1ccc2ccccc2n1 30.5
Cc1cc(N2CCC(=O)CC2)nc2ccccc12 40.5
O=C1CCN(c2ccc3ccccc3n2)CC1 43.8
OC1CCCN(c2ccc3ccccc3n2)C1 (centres undefined) 36.9
c1ccc2nc(N3CCCC3)ccc2c1 35.8
OC1CCN(c2ccc3ccccc3n2)CC1 50.8
Cc1cc(N2CCCC(F)C2)nc2ccccc12 (centres undefined) 35.9
OC1CCN(c2ccc3ccccc3n2)C1 (centres undefined) 42.2
Cc1cc(N2CCC(O)CC2)nc2ccccc12 44.3
Cc1cc(-n2cccc2)nc2ccccc12 41.5
Cc1cc(N2CCC(F)(F)CC2)nc2ccccc12 43.2
Cc1cc(N2CCC(F)CC2)nc2ccccc12 37.7
FC1CCN(c2ccc3ccccc3n2)CC1 37.4
Cc1cc(-n2cccn2)nc2ccccc12 42.6
Cc1cc(-n2ccnc2)nc2ccccc12 50.2
